Dicer processing: human Dicer pre-microRNA cleavage inhibition | Q9UPY3 | cat-ELCCA pre-miR-21 Dicer processing, chemiluminescence; active compounds read high | z-score at 25 µM | 47,000 tested, 6% active | AID 1347074; in the data active means z-score above about 3, passing the limit was not always enough;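 further: plate controls were vehicle for no effect and no enzyme for full effect; higher signal means more uncleaved substrate so more Dicer inhibition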
Target sequence (Q9UPY3 whole entry, looked up): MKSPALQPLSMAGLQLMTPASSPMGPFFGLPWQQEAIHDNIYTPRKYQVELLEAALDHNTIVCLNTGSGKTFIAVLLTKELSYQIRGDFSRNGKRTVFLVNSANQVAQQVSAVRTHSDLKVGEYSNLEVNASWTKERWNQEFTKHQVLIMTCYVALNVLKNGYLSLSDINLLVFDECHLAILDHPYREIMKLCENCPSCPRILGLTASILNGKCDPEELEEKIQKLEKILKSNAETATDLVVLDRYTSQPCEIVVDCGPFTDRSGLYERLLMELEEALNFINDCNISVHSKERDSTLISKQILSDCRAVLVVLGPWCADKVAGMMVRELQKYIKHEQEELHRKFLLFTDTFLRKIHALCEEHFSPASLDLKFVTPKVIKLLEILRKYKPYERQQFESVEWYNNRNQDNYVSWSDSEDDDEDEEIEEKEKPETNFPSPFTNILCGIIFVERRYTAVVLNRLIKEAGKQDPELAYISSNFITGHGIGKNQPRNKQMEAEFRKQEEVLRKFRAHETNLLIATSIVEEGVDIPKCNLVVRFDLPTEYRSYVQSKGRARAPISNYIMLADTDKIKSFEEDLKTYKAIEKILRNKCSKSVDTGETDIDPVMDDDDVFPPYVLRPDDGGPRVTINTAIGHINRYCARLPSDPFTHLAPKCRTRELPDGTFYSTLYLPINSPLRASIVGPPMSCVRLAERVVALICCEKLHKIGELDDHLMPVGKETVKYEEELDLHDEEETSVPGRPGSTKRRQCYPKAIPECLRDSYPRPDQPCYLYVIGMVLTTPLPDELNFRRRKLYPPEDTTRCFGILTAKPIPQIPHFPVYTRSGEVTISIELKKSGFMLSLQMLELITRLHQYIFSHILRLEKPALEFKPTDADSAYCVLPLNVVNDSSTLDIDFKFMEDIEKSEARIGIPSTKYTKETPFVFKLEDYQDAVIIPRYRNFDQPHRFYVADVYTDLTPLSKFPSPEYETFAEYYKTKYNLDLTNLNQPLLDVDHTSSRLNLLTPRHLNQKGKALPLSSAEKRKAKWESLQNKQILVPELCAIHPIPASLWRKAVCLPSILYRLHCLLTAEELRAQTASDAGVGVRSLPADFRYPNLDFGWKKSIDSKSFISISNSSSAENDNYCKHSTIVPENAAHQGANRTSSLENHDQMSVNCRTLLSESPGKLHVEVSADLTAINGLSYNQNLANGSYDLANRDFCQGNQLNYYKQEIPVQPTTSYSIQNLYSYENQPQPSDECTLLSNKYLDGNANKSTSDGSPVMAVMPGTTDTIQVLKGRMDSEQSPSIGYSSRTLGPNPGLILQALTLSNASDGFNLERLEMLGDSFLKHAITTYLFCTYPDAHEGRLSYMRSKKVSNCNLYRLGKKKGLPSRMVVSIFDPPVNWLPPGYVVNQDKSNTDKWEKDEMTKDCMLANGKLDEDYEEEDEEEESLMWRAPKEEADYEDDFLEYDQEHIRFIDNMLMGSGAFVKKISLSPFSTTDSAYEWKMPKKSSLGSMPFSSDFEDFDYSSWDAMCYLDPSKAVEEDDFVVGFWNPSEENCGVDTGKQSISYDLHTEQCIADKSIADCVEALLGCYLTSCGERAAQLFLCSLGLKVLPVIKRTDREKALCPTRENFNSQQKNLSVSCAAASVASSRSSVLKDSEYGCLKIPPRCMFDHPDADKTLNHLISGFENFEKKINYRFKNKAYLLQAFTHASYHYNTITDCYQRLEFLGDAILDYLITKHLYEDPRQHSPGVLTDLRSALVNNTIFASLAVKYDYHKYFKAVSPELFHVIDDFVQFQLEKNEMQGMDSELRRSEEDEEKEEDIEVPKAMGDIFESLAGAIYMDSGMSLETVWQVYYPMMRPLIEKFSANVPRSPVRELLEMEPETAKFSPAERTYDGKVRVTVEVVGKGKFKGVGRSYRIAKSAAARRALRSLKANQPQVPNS
Numbers without * were called inactive. Only a selection was taken, and hits are over-represented in it overall.

What do the screens show for `COc1ccc2c(=O)cc(-c3ccccc3)oc2c1`?
Dicer processing: -0.36

Results for CC(C)(C)NC(=O)c1nn2c(c1Cl)NC(c1ccco1)CC2C(F)(F)F (stereo unspecified) ?
Dicer processing: 3.2*

Results for CC(=O)Oc1ccc2oc3c(c2c1)C(=O)CCC3 ?
Dicer processing: 4.8*

How did O=C(O)c1cc(-c2cc(C(=O)O)c3ccccc3n2)nc2ccccc12 do in these assays?
Dicer processing: 0.45

Results for CCOc1ccc(-n2c(O)cnc2Nc2nc(C)cc(C)n2)cc1 ?
Dicer processing: 1.3

How did CCc1c(O)nc(SCCN(CC)CC)[nH]c1=O do in these assays?
Dicer processing: 0

How did CCC(Sc1nnc2c3ccccc3n(C)c2n1)C(=O)Nc1nnc(C)s1 (stereo unspecified) do in these assays?
Dicer processing: -0.49

What do the screens show for `COc1ccc(NC(=S)NNC(=O)c2nc3ccccc3c(=O)[nH]2)cc1`?
Dicer processing: 0.33

What do the screens show for `COc1cc(C2Nc3ccccc3NC3=C2C(=O)CC(c2ccc(OC)c(OC)c2)C3)ccc1O` (stereo unspecified)?
Dicer processing: -0.72

Results for Cc1cc(C)c2c(n1)sc1c(=O)oc(C)nc12 ?
Dicer processing: 4.9*

Results for COc1ccc(OC)c(NC(=O)C(=O)NCC2CCCO2)c1 (stereo unspecified) ?
Dicer processing: -1.7

Results for COc1ccccc1NC(=O)NC(N)=O ?
Dicer processing: 1.6

What do the screens show for `COc1ccc(-c2cc(-c3ccc(OC)cc3)c3c(=O)n(C)c(=O)n(C)c3n2)cc1`?
Dicer processing: 3.4*

What do the screens show for `O=C(CSc1ncccn1)c1ccc(O)c(O)c1`?
Dicer processing: 4.2*

How did Cc1nnc(SCC(=O)Nc2sc3c(c2C(=O)OC(C)C)CCCC3)s1 do in these assays?
Dicer processing: 0.07

Results for O=S(=O)(Cc1ccccc1)C1CCCCC1O (stereo unspecified) ?
Dicer processing: 3.1*

What do the screens show for `Cn1c(-c2ccc3nc(-c4ccc(N)cc4)[nH]c3c2)nc2cc(N)ccc21`?
Dicer processing: 5.7*

Results for COc1ccc(NC(=O)Nc2c(C)noc2-c2ccccc2)cc1 ?
Dicer processing: 1.5

Results for CCOC(=O)c1c(N)n(C2CCCC2)c2nc3ccccc3nc12 ?
Dicer processing: -12

What do the screens show for `Cc1ccc(Cl)cc1N1C(=O)CC(C)(C)CC1=O`?
Dicer processing: 7.2

What do the screens show for `O=C(CC1(O)C(=O)Nc2ccc(Cl)cc21)c1cccc2ccccc12` (stereo unspecified)?
Dicer processing: 0.59

Results for COc1cccc(C2c3c(oc4ccccc4c3=O)C(=O)N2c2nnc(C)s2)c1 (stereo unspecified) ?
Dicer processing: -0.76

Results for CC(C)(C)n1cnnc1Sc1ccc(C(F)(F)F)cc1[N+](=O)[O-] ?
Dicer processing: -0.25

Results for CC(C)NC(=O)ONC(=O)c1csc(-c2cccnc2)n1 ?
Dicer processing: 0.59

How did Nc1nonc1-c1nc2ccccc2n1Cc1ccc(Cl)cc1 do in these assays?
Dicer processing: 1.1

Results for C=CCn1c(SCC(=O)Nc2c(C#N)cnn2-c2ccccc2)nnc1-c1ccco1 ?
Dicer processing: 2

How did COc1ccc(/C=C2/SC3(SC(C(C)=O)=NN3c3ccccc3)N(c3ccccc3)C2=O)cc1 (stereo unspecified) do in these assays?
Dicer processing: -0.5

What do the screens show for `CC1=C(C(=O)OCCOc2ccccc2)C(c2cccs2)C2=C(CCCC2=O)N1` (stereo unspecified)?
Dicer processing: 0.02

What do the screens show for `COCCOC(=O)C1=C(C)NC2=C(C(=O)CC(C)(C)C2)C1c1cccc(OCc2ccccc2)c1` (stereo unspecified)?
Dicer processing: 1.4

How did COC(=O)c1sc(N2C(=O)C(O)=C(C(=O)c3cccs3)C2c2ccc(Cl)cc2)nc1C (stereo unspecified) do in these assays?
Dicer processing: 3.8*

Results for O=C1NN(c2ccccc2)C(=S)Nc2ccccc21 ?
Dicer processing: -0.28

How did COC(=O)c1scc(C)c1NNC(=O)C(F)(F)F do in these assays?
Dicer processing: 0.22

What do the screens show for `O=S(=O)(c1ccc2ccccc2c1)N1CCc2ccccc2C1`?
Dicer processing: 2.2

How did Cc1cc(C)c(NC(=S)NCc2csc3ccccc23)c(C)c1 do in these assays?
Dicer processing: 2.5

How did CC(C)C(=O)N(c1ccc2oc(=O)sc2c1)S(=O)(=O)c1ccc(Br)cc1 do in these assays?
Dicer processing: 0.6

What do the screens show for `CC1CN(C(=S)Nc2ccc(S(=O)(=O)N3CCCCC3)cc2)CC(C)O1` (stereo unspecified)?
Dicer processing: 5.3

What do the screens show for `Cc1ccc(Cl)cc1N1C(=O)CCC(C)(C)C1=O`?
Dicer processing: 3.3*

Results for O=C(CN1C(=O)c2ccccc2S1(=O)=O)NCCSc1ccc(Cl)cc1 ?
Dicer processing: 1.1

How did O=c1c2cc(-c3ccccc3)sc2n(Cc2ccccc2)c(=O)n1-c1ccccc1 do in these assays?
Dicer processing: 1.7

Results for CCC(C)Cn1c(Sc2ncc([N+](=O)[O-])s2)n[nH]c1=O (stereo unspecified) ?
Dicer processing: -0.76

How did Cc1nn(-c2ccccc2)c(C)c1C=NN1CCN(Cc2ccccc2)CC1 do in these assays?
Dicer processing: -0.75

What do the screens show for `COc1cc(CCC(C)NC(=O)c2ccc(Cl)cc2)ccc1OC(=O)c1ccc(Cl)cc1` (stereo unspecified)?
Dicer processing: -0.99

Results for CCSc1ncc(-c2nnnn2-c2ccccc2)c(-c2ccccc2)n1 ?
Dicer processing: -0.02

How did Cc1ccc2nc(C(F)(F)F)cc(OC(C)C)c2c1 do in these assays?
Dicer processing: 0.16

Results for Cc1ccc(/C(O)=C2/C(=O)C(=O)N(c3cccnc3)C2c2cccc(O)c2)cc1 (stereo unspecified) ?
Dicer processing: 0.33

How did CC(C)(C)OC(=O)N1Cc2ccccc2C[C@@H]1C(=O)NCc1cccs1 do in these assays?
Dicer processing: -0.54

Results for O=C1CC2(CCCC2)C(=O)N1c1ccc(S(=O)(=O)NCCNc2cccc(C(F)(F)F)n2)cc1Cl ?
Dicer processing: -0.52

Results for CSc1ccccc1NC(=O)c1cc2n(n1)C(C(F)(F)F)CC(c1ccco1)N2 (stereo unspecified) ?
Dicer processing: -0.22

What do the screens show for `CCc1ccccc1N1C(=O)C2C3c4ccccc4C(CO)(c4ccccc43)C2C1=O` (stereo unspecified)?
Dicer processing: 1.6

What do the screens show for `Cc1ccccc1C(=O)N(Cc1ccc(Br)cc1)c1ccc(F)cc1`?
Dicer processing: -0.32

What do the screens show for `CCCN1C(=O)C(O)(CC(=O)c2ccc(C)o2)c2ccccc21` (stereo unspecified)?
Dicer processing: -0.15

What do the screens show for `Cc1nnc(NC(=O)CCC(=O)O)s1`?
Dicer processing: 0.99

Results for Nc1ccc(-c2nc3cc4sc(-c5ccc(N)cc5)nc4cc3s2)cc1 ?
Dicer processing: -2.1

What do the screens show for `COc1ccc2c(=O)c(-c3ccc(Cl)cc3)c(C(F)(F)F)oc2c1`?
Dicer processing: -0.51

Results for CC1=C(C(=O)Nc2nc3ccccc3s2)C(c2cccc(Br)c2)C2=C(CCCC2=O)N1 (stereo unspecified) ?
Dicer processing: 3.2*

How did O=C(O)c1ccc(Nc2ncnc3ccc(Br)cc23)cc1 do in these assays?
Dicer processing: 4.9*

What do the screens show for `Clc1ccc(C2Nc3ccccc3-c3nc4ccccc4n32)cc1` (stereo unspecified)?
Dicer processing: 0.78

Results for CCCCCCN1C(=O)C(=O)c2ccccc21 ?
Dicer processing: 1

How did CN(C)CCCNc1cccc(Cl)c1C#N do in these assays?
Dicer processing: 1.2

Results for CCOC(=O)N=Nc1c(O)[nH]c2ccc(F)cc12 ?
Dicer processing: -0.57

What do the screens show for `CC1CCc2sc3ncnc(N4CCN(CCO)CC4)c3c2C1` (stereo unspecified)?
Dicer processing: 8.7

How did CC1(C)SC(c2ccccc2)N[C@H]1C(=O)O (stereo partly specified) do in these assays?
Dicer processing: 0.58

Results for COc1ccccc1Nc1ncnc(-n2cccc2)n1 ?
Dicer processing: -0.69

What do the screens show for `Cn1c(-c2ccc(F)cc2)cnc1NCc1cccc(Br)c1`?
Dicer processing: 2.8

Bioassay records: PubChem, Center for Chemical Genomics, University of Michigan
